Inconclusive results are not listed. Active and inactive are the calls of the source. The call rests on the fitted dose curve; in most records, active means well fitted cell-killing curve with a large enough effect in the repeat runs; inconclusive means weak or mixed curves, or effect the other way; inactive means flat fitted curve, though single readings scatter.
Experiment: qHTS assay to identify small molecule that activate the aryl hydrocarbon receptor (AhR) signaling pathway - cell viability counter screen (AID 743086);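 further: HepG2 liver cells carrying the AhR DRE luciferase reporter; nearly all actives have a fitted effect of over 45% in size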
Details: HepG2-AhR-luc viability, CellTiter-Fluor, 24 h; series mostly up to 70.3 µM; viability change, negative = cytotoxic: at the top concentration
From the text: U.S. Tox21 Program National Center for Advancing Translational Sciences [NCATS] NIH Chemical Genomics Center [NCGC] U.S. Environmental Protection Agency [EPA] National Institutes of Environmental Health Sciences [NIEHS] National Toxicology Program [NTP] U.S. Food and Drug Administration [FDA] Tox21 Assay overview: The Aryl hydrocarbon Receptor (AhR), a member of the family of basic helix-loop-helix transcription factors, is crucial to adaptive responses to environmental changes. AhR mediates cellular responses to environmental pollutants such as aromatic hydrocarbons through induction of phase I and II enzymes but also interacts with other nuclear receptor signaling pathways A cell based HepG2-AhR-luc assay (HG2L7.5c1 cell line, developed by Dr. Michael S. Denison, University of California at Davis) was used to assess the activation of AhR. HepG2 (human hepatocellular carcinoma) cells were stably transfected with an Ah receptor-responsive firefly luciferase reporter gene plasmid containing 20 dioxin responsive elements and luciferase reporter gene. Increased luciferase activity can be used to identify the compounds that induce AhR activation. The cytotoxicity of the compounds screened against the HepG2-AhR-luc cell line was tested in parallel by measuring the cell viability using CellTiter-Fluor assay in the same wells.
Tox21 Assay Protocol Summary: 4000 cells in 5 uL/well were dispensed into white wall/solid bottom 1536-well plates using a Multidrop Combi (Thermo Fisher Scientific Inc., Waltham, MA) dispenser. After the assay plates were incubated at 37C for 5 h, 23 nL of compound or DMSO vehicle was transferred to the assay plates by a pintool station (Kalypsys, San Diego, CA). The plates were incubated at 37C for 24 hr. For cell viability measurement, 1 ul/well of CellTiter-Fluor reagent (Promega, Madison, WI) was added into the assay plates using a Flying Reagent Dispenser (FRD) (Aurora Discovery, CA),and then the assay plates were incubated at 37C for 30 min. The fluorescence intensity in the plates was measured using a ViewLux plate reader (PerkinElmer, Shelton, CT), followed by the addition of 4 uL of ONE-Glo Luciferase Assay reagent (Promega) using an FRD (Aurora Discovery). After the assay plates were incubated at room temperature for 30 min, luminescence intensity was measured using a ViewLux plate reader (Perkin Elmer).
On the % scale 0 is the no-effect control and ±100 the full control effect.

SMILES	viability change, negative = cytotoxic	Potency
COC(=O)CC(C)=O	1.51% (inactive)	
CN(C)CCCSc1ccccc1NC(=O)/C=C/c1ccccc1	-24% (inactive)	
NC(CSCC(=O)O)C(=O)O (stereo not given)	4.2% (inactive)	
Nc1nc2c(ncn2COC(CO)CO)c(=O)[nH]1	-1.98% [at 32.5 µM] (inactive)	
CCCCNC(=O)NCCCC	5.03% (inactive)	
CCOc1ccc(C(=O)OCCN(CC)CC)cc1	24.7% (inactive)	
CCN(CC)CCNC(=O)c1cc(S(C)(=O)=O)ccc1OC	7.96% [at 32.5 µM] (inactive)	
O=C[C@H](O)[C@@H](O)[C@H](O)[C@H](O)CO		inactive
CN1CCN(c2cc3c(cc2F)c(=O)c(C(=O)O)cn3-c2ccc(F)cc2)CC1	-4.88% (inactive)	
N[C@H]1CN(c2c(F)cc3c(=O)c(C(=O)O)cn(C4C[C@H]4F)c3c2Cl)CC12CC2 (stereo not given in full)	-1.57% (inactive)	
CC(=O)Nc1c(I)cc(I)c(C(=O)O)c1I	1.64% (inactive)	
c1cnc(N2CCN(Cc3ccc4c(c3)OCO4)CC2)nc1	-0.379% (inactive)	
OCCOc1ccc(OCCO)cc1	-2.24% [at 95 µM] (inactive)	
C/C=C(\C)C#N	6.91% (inactive)	
CC(=O)c1ccccc1O	0.848% (inactive)	
Nc1c2c(nc3ccccc13)CCCC2O (stereo not given)	-9.59% (inactive)	
NC(=O)c1ccc(N)cc1	19.1% (inactive)	
CC1(C)C(O)C(C)(C)C1O (stereo not given)	-1.15% (inactive)	
N[C@@H](C(=O)N[C@@H]1C(=O)N2C(C(=O)O)=C(Cl)CS[C@H]12)c1ccccc1	11.8% (inactive)	
CCN(Cc1ccncc1)C(=O)C(CO)c1ccccc1 (stereo not given)	-2.16% (inactive)	

SMILES	viability change, negative = cytotoxic	Potency
CCCCOCCOCCOCc1cc2c(cc1CCC)OCO2	10.7% (inactive)	
C1OCOCO1	-2.66% [at 95 µM] (inactive)	
CC(C[N+](C)(C)C)OC(N)=O (stereo not given)	0.493% (inactive)	
CCC(C)C1CCCCC1=O (stereo not given)	0.183% (inactive)	
CC(=O)Nc1ccc(S(N)(=O)=O)cc1	-2.42% (inactive)	
CC(C)OC(=O)c1ccccc1	5.06% [at 95 µM] (inactive)	
CCCCCOC(=O)CCCCC	-21.7% (inactive)	
O=c1[nH]c(=O)n([C@H]2C[C@H](O)[C@@H](CO)O2)cc1I	-16.2% [at 32.5 µM] (inactive)	
O=Cc1cccc([N+](=O)[O-])c1	4.83% (inactive)	
NC(=O)Nc1ccccc1	14.3% (inactive)	
C[N+](C)(C)CCCCCC[N+](C)(C)C	-0.68% (inactive)	
O=C(O)COc1nn(Cc2ccccc2)c2ccccc12	-1.45% (inactive)	
COc1ccc(CCN(C)CCCC(C#N)(c2cc(OC)c(OC)c(OC)c2)C(C)C)cc1OC (stereo not given)	-21.2% (inactive)	
Cc1ccc(Cl)cc1Cl	-3.16% (inactive)	
CCCCC(CC)COC(=O)c1ccccc1O (stereo not given)	0.252% (inactive)	
CCOC(=O)Nc1ccc(NCc2ccc(F)cc2)nc1N		inactive
NCCCNCCSP(=O)(O)O	-0.665% (inactive)	
OC1CCCCC1c1ccccc1 (stereo not given)	-5.7% (inactive)	
Nc1ccc(S(=O)(=O)Nc2ccnn2-c2ccccc2)cc1	7.68% [at 32.5 µM] (inactive)	
N#Cc1ccc(C2CCCc3cncn32)cc1 (stereo not given)	6.18% [at 32.5 µM] (inactive)	
